Laboratory results published in PubChem BioAssay.
Calls of active or inactive are those of the source.

Columns and labels:
Albumin (Bos taurus) = Albumin (Bos taurus) (UniProt P02769); test: bovine serum albumin binders on microarray, profiling panel, artefact control for SMM control protein annotation, biochemical, small-molecule microarray, Alexa647 label, 635/667 nm fluorescence (AID 1118); settings: BSA-A647 binding, fluorescence 635 nm, higher = more signal;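 also: score merges 667 nm emission intensity and signal-to-noise per printed compound spot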
Albumin (Bos taurus), sequence (P02769 whole entry, looked up): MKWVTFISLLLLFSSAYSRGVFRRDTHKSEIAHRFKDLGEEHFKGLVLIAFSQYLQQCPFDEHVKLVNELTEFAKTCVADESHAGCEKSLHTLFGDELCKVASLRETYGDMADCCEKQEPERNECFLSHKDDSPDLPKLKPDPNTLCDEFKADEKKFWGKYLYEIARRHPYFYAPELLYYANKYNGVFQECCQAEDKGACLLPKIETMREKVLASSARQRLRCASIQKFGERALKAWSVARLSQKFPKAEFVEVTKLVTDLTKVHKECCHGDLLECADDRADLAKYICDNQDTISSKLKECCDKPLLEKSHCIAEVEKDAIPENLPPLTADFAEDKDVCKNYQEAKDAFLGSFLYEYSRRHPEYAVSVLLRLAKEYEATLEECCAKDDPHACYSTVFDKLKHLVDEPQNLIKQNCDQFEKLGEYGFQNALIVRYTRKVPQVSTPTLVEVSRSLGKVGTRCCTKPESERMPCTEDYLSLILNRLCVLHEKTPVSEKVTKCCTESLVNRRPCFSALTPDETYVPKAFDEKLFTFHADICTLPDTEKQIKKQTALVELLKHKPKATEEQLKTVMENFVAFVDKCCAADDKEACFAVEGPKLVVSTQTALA

[1] = small-molecule microarray binders of probe aXIP, primary screen, biochemical, NeuroSMM set, 635/667 nm fluorescence (AID 1119); settings: higher = more signal, called active from +8 up or from −8 down;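 also: probe is the protein aXip251-270 applied at 1 µg/mL to compound-printed slides; binding of probe to printed compounds measured as 667 nm fluorescence plus signal to noise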
[2] = small-molecule binders of probe aNOTCH3, primary screen, biochemical, small-molecule microarray, 635/667 nm fluorescence (AID 1120); settings: higher = more signal;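 also: probe is a biotin-tagged antibody raised against NOTCH3 rather than NOTCH3 protein; score merges spot fluorescence near 667 nm with spot signal to noise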
[3] = small-molecule binders of probe aNOTCH2, primary screen, biochemical, small-molecule microarray, 635/667 nm fluorescence (AID 1121); settings: higher = more signal;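 also: score merges feature fluorescence read at 667 nm with its signal to noise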
[4] = molecular target: Carbonic anhydrase 2 (Homo sapiens) (UniProt P00918); test: CAII small-molecule binders, profiling panel, biochemical, small-molecule microarray, Alexa647-labelled CAII (AID 1122); settings: CAII-A647 binding fluorescence, higher = more signal
[5] = COS7 lysate on small-molecule microarray, probe aHis, 635 nm (AID 1123); settings: COS7 cell lysate, fluorescence, higher = more signal;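 also: z-score combines 667nm fluorescence intensity with signal-to-noise per printed compound spot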
[6] = compound binding in COS7 lysate, probe aLAP1, primary screen, cell lysate, small-molecule microarray (AID 1124); settings: probe aLAP1, fluorescence, higher = more signal;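 also: lysate comes from COS7 cells expressing LAP1 and is applied at 0.3 µg/mL; score merges spot fluorescence near 667 nm with signal-to-noise over triplicate slides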
Sam68 (KHDRBS1) = test: Sam68 small-molecule binders, primary screen, biochemical, small-molecule microarray, 635 nm fluorescence (AID 1125); settings: small-molecule microarray binding, higher = more signal;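 also: score merges 667 nm channel intensity with signal to noise over triplicate slides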
[7] = tested on: Chordin-like protein 2 (CHRDL2); test: CHRDL2 small-molecule binders, primary screen, biochemical, small-molecule microarray, 635 nm fluorescence (AID 1126); settings: small-molecule microarray binding, fluorescence 635 nm; higher = more signal;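 also: printed compound slides probed with Chrdl2 protein at 4 µg/mL for 1 h at 4 C; score merges 667 nm emission intensity with signal to noise over three replicate slides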
[8] = molecular target: Concanavalin-A (Canavalia ensiformis) (UniProt P02866); test: ConA small-molecule binders, primary screen, artefact control for SMM control protein annotation, biochemical, small-molecule microarray, Alexa647 label, 635 nm (AID 1127); settings: ConA-A647 binding fluorescence, higher = more signal;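 also: z combines 667 nm emission intensity with signal-to-noise across three replicate slides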
Concanavalin-A (Canavalia ensiformis), sequence (P02866 whole entry, looked up): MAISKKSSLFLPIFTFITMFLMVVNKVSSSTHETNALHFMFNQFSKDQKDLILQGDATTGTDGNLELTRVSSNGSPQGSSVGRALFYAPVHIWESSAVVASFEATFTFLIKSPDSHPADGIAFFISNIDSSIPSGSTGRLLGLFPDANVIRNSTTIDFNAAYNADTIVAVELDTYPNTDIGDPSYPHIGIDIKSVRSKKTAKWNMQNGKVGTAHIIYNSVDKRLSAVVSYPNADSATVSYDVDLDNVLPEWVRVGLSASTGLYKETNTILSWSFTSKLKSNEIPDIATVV

[9] = anti-His antibody binders, primary screen, artefact control for SMM control protein annotation, biochemical, small-molecule microarray, 635 nm fluorescence (AID 1128); settings: anti-His Alexa647 antibody binding, higher = more signal;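 also: score merges feature fluorescence with signal-to-noise for each printed compound spot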
[10] = tested on: Human papillomavirus type 1a E7 protein (residues 1-88); test: HPV1a E7 small-molecule binders, primary screen, biochemical, small-molecule microarray, residues 1-88, 635 nm (AID 1129); settings: small-molecule microarray binding, fluorescence 635 nm; higher = more signal
[11] = molecular target: Focal adhesion kinase 1 (Homo sapiens) (UniProt Q05397); test: small-molecule microarray binders of FAK, primary screen, biochemical, 635/667 nm fluorescence, BSA, DTT (AID 1130); settings: PTK2 binding, 635 nm fluorescence, higher = more signal;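 also: composite of spot emission at 667 nm and signal to noise over triplicate slides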
Focal adhesion kinase 1 (Homo sapiens), sequence (Q05397 whole entry, looked up): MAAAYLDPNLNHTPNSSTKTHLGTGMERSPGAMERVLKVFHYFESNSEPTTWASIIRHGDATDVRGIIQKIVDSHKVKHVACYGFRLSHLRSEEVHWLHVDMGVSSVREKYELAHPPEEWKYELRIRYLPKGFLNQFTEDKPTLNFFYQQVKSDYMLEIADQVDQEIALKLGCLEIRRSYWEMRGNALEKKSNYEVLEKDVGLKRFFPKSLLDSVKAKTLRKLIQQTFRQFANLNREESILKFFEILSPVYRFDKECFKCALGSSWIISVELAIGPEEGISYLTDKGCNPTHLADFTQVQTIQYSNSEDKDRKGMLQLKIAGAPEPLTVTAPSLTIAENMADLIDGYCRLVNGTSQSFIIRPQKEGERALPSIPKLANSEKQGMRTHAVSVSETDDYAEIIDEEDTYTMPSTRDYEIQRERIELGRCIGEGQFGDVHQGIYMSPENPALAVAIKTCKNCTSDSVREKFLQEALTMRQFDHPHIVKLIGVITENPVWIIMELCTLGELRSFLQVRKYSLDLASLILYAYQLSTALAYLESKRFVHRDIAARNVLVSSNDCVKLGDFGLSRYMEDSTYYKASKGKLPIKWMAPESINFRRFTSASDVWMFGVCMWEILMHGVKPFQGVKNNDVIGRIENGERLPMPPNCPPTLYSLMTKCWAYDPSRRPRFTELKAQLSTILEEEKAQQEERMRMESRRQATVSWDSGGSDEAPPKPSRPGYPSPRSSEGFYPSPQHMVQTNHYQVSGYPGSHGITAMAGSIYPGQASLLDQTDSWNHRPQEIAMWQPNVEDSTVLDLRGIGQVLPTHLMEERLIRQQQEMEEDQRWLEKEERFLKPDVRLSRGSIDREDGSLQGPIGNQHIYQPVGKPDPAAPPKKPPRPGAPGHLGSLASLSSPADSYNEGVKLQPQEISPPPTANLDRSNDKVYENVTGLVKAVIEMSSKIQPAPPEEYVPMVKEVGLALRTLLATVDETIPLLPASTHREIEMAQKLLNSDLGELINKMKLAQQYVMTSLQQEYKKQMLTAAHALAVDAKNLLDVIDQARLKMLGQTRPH

[12] = tested on: Fibrinogen (Alexa647-labelled); test: fibrinogen binders on compound microarrays, profiling panel, artefact control for SMM control-protein annotation, biochemical, small-molecule microarray, 635/667 nm fluorescence (AID 1131); settings: fibrinogen-A647 binding fluorescence, higher = more signal;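 also: z-score merges 667 nm fluorescence with per-spot signal-to-noise over triplicate slides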
[13] = molecular target: Follistatin (Homo sapiens) (UniProt P19883); test: follistatin binders on small-molecule microarrays, primary screen, biochemical, small-molecule microarray, 635/667 nm fluorescence (AID 1132); settings: FST binding, 635 nm fluorescence, higher = more signal
Follistatin (Homo sapiens), sequence (P19883 whole entry, looked up): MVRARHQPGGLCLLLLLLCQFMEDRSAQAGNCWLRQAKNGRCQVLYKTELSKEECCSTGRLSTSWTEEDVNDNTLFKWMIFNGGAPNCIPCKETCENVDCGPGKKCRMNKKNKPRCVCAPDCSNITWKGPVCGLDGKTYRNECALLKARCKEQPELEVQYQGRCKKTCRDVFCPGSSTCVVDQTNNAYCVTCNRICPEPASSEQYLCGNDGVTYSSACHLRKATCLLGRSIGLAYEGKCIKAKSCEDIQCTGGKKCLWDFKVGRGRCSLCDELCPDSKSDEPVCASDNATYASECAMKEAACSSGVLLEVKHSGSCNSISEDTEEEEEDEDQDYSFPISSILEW

[14] = molecular target: Fibroblast growth factor 2 (Homo sapiens) (UniProt P09038); test: FGF2 binders on small-molecule microarrays, primary screen, biochemical, small-molecule microarray, 635/667 nm fluorescence (AID 1133); settings: small-molecule microarray binding, FGF2, fluorescence 635/667; higher = more signal
Fibroblast growth factor 2 (Homo sapiens), sequence (P09038 whole entry, looked up): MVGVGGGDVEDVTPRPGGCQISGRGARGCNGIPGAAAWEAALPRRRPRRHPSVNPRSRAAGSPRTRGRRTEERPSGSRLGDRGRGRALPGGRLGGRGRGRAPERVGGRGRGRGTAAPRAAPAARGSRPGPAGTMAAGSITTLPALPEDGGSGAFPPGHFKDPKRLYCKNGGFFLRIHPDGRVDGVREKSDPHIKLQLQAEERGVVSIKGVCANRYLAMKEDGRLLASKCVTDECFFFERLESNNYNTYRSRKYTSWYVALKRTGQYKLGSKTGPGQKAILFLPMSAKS

[15] = mitochondrial membrane potential change in A549 cells, profiling panel, cell-based, JC-1 fluorescence, basal, 24 h, 100 nL (AID 1138); settings: higher = more signal;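 also: A549 lung adenocarcinoma cells under basal conditions with no added stimulus; test concentration not given here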
Lefty1 = Lefty1 binders on small-molecule microarrays, primary screen, biochemical, small-molecule microarray, 635/667 nm fluorescence (AID 1139); settings: small-molecule microarray binding, fluorescence 635/667; higher = more signal
[16] = tested on: wheat germ agglutinin (Triticum aestivum), Alexa647-labelled; test: wheat germ agglutinin binders on compound microarrays, profiling panel, artefact control for SMM control-protein annotation, biochemical, small-molecule microarray, 635/667 nm fluorescence (AID 1140); settings: WGA-A647 binding, 635 nm fluorescence, higher = more signal;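 also: score merges 667 nm feature emission with signal to noise over triplicate slides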
[17] = molecular target: Luciferin 4-monooxygenase (Photinus pyralis) (UniProt P08659); test: firefly luciferase enzyme inhibitors, primary screen, biochemical, luminescence, purified enzyme, 2006 set (AID 1141); settings: SteadyGlo luminescence, 30 min, higher = more signal, called active from +8 up or from −8 down;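 also: cell-free assay with purified firefly luciferase at 100 ng per well in PBS; test concentration not given here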
Luciferin 4-monooxygenase (Photinus pyralis), sequence (P08659 whole entry, looked up): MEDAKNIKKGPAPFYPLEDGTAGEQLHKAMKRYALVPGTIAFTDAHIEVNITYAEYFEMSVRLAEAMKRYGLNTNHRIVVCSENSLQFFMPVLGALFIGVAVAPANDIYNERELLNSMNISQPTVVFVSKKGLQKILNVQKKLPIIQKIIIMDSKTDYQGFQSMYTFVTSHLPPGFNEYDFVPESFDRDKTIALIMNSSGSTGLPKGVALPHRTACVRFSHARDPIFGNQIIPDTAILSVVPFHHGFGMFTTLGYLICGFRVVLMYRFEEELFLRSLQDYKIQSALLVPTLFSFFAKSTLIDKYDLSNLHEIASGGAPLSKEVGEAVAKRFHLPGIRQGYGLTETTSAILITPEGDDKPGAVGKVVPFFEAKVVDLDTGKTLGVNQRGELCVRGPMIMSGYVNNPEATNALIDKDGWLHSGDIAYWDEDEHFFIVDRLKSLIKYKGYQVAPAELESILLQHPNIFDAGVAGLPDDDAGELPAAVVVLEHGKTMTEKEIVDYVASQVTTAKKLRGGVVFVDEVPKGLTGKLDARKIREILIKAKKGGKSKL

Row | SMILES | composite z-score (Albumin (Bos taurus)) | composite Z-score [1] | composite z-score [2] | composite z-score [3] | composite z-score [4] | composite z-score [5] | composite z-score [6] | composite z-score (Sam68 (KHDRBS1)) | composite z-score [7] | composite z-score [8] | composite z-score [9] | composite z-score [10] | composite z-score [11] | composite z-score [12] | composite z-score [13] | composite z-score [14] | z-score [15] | composite z-score (Lefty1) | composite z-score [16] | z-score [17]
1 | CC(C)=CCCC(C)=CCON=C1C[C@@H](O)[C@@H](O)[C@@H]2[C@@H]3C(=O)N(C(C)(C)C)C(=O)[C@@H]3CC[C@H]12 | 0.161 | 1.26 (inactive) | 0.149 | -0.0846 | 0.0334 | 0.043 | 0.373 | 0.293 | 0.346 | 0.198 | -0.119 | 0.635 | -0.0868 | 0.199 | 0.329 | 0.248 | -0.0133 | 0.536 | -0.849 | 0.0533 (inactive)
2 | COc1ccc(O[C@H]2C=C[C@@H](c3ccccc3)O[C@@H]2COC(=O)CCC(C)=NOC(C)CN2CCCc3nc(C)c(C)cc32)cc1 (stereo not given in full) | 0.247 | 1.32 (inactive) | 0.0013 | -0.106 | 0.21 | 0.676 | 0.304 | 1.31 | 0.43 | 1.01 | 0.264 | 1.11 | 0.0304 | 0.381 | 0.653 | 0.584 | 1.89 | 0.901 | -0.028 | 0.503 (inactive)
3 | CCOC(=O)[C@H](CC(C)C)NC(=O)CCC1CC(OC(=O)NCc2cccc3ccccc23)CC2(CCCC(COC(=O)NCCOc3ccccc3)O2)O1 (stereo not given in full) | 0.496 | -0.309 (inactive) | -0.0048 | 0.0174 | 0.533 | 0.684 | 0.27 | 1.32 | 0.412 | 1.06 | 0.907 | 1.15 | 0.0968 | 0.959 | 0.776 | 0.373 | 1.07 | 0.741 | 0.537 | 0.546 (inactive)
4 | CC(C)=CCCC(C)=CCON=C1C[C@@H](O)[C@@H](O)[C@@H]2[C@@H]3C(=O)N(C[C@@H]4CCCO4)C(=O)[C@@H]3CC[C@H]12 | 0.816 | 0.365 (inactive) | 0.121 | -0.0651 | 0.22 | 0.401 | -0.592 | 1.3 | 1.3 | 1.13 | 1.39 | 1.13 | 0.349 | 0.499 | 1.13 | 0.945 | -0.773 | 1.24 | 0.572 | 0.217 (inactive)
5 | CCOC(=O)NN=C1C[C@@H](O)[C@@H](O)[C@@H]2[C@@H]3C(=O)N(C(C)(C)C)C(=O)[C@@H]3CC[C@H]12 | -0.385 | 0.288 (inactive) | 0.0431 | 0.272 | -0.257 | -0.227 | -0.207 | 0.129 | 0.743 | 0.383 | 0.322 | 0.215 | 0.064 | 0.0959 | 0.903 | 0.647 | 0.233 | 0.279 | -0.0123 | 0.0659 (inactive)
6 | C[C@@H](c1ccccc1)N1C(=O)[C@H]2[C@H]3[C@H](O)[C@H](O)CC(=O)[C@H]3CC[C@H]2C1=O | 0.587 | -0.0023 (inactive) | -0.367 | -0.226 | -0.125 | 0.241 | 0.567 | 0.626 | 0.747 | 0.336 | 0.335 | 0.654 | 0.336 | 0.747 | 0.213 | 0.284 | 0.911 | 0.134 | 0.0458 | -1.36 (inactive)
7 | CCOC(=O)[C@H](CC(C)C)NC(=O)CCC1CC(OC(=O)NCc2cccc3ccccc23)CC2(CCCC(COC(=O)NCCc3ccc(Cl)cc3)O2)O1 (stereo not given in full) | 0.332 | -0.536 (inactive) | 0.0203 | -0.164 | 0.151 | 0.416 | -0.175 | 0.456 | 0.439 | 0.0711 | 0.372 | 0.484 | 0.218 | 0.635 | 0.547 | 0.352 | 0.31 | 0.863 | 0.844 | 0.226 (inactive)
8 | CC[C@@H](c1ccccc1)n1c(=O)n2n(c1=O)[C@H]1[C@H](O)[C@@H]3O[C@@H]3C(=NOC[C@@H](O)COCc3ccco3)[C@H]1CC2 | -0.368 | 0.615 (inactive) | -0.232 | -0.133 | 0.04 | -0.997 | -0.955 | -0.758 | 0.726 | -0.757 | -0.74 | -0.629 | 0.587 | -1.9 | 0.361 | 0.167 | -0.0823 | 0.389 | 0.534 | -0.47 (inactive)
9 | CCOC(=O)[C@H](Cc1ccccc1)NC(=O)CCC1CC(OC(=O)NCc2ccc3c(c2)OCO3)CC2(CCCC(COC(=O)NCCC(C)C)O2)O1 (stereo not given in full) | 0.112 | 0.416 (inactive) | 0.0252 | -0.0707 | 0.493 | 0.394 | -0.133 | 0.907 | 0.309 | 1.11 | 0.408 | 0.57 | 0.234 | 0.894 | 0.443 | 1.06 | -0.549 | 0.722 | 0.531 | 0.906 (inactive)
10 | CC[C@@H](c1ccccc1)n1c(=O)n2n(c1=O)[C@H]1[C@H](O)[C@@H]3O[C@@H]3C(=O)[C@H]1CC2 | 0.208 | 0.214 (inactive) | -0.0745 | -0.135 | -0.245 | -0.372 | -0.262 | 0.0274 | 0.673 | 0.576 | -0.276 | 0.0346 | 0.0786 | -0.0351 | 0.295 | 0.319 | 0.276 | 0.387 | 0.13 | -1.23 (inactive)
11 | CCOC(=O)NN=C1C[C@@H](O)[C@@H](O)[C@@H]2[C@@H]3C(=O)N(c4cccc(Oc5ccccc5)c4)C(=O)[C@@H]3CC[C@@H]12 | 0.736 | -0.147 (inactive) | -0.152 | -0.167 | 0.58 | 0.263 | 0.142 | -0.114 | -0.0646 | -0.245 | -0.103 | 0.45 | 0.0767 | 0.681 | -0.445 | -0.248 | -0.44 | -0.318 | 0.327 | 0.607 (inactive)
